Source: PubChem BioAssay AID371 (SRMLSC, 2006)
Screen size: about 3,300 compounds; about 280 (8.5%) were called active. The full list was thinned out, with actives kept by preference. Unmarked numbers belong to inactive results.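 Rule for the calls: active = mean growth inhibition over the two runs of 50% or more; inactive = mean growth inhibition under 50%.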

Assay: A549 NSCLC cell proliferation inhibitors – ATP luminescence, human non-small cell lung line, primary screen (AID 371);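 note: compound exposure lasted 72 h before the ATP read; 0% = untreated cell signal and 100% = no luminescence left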
Conditions: at 10 µM, stronger effect = higher value

In order of falling growth inhibition:
1. CCOC(=O)CSC1=C(C#N)C(c2ccc3c(c2)OCO3)CC(=O)N1 (stereo unspecified)  49.8%
2. COc1ccc(OC)c(C2=Nn3c(nnc3C3CCCCC3)SC2)c1  47.4%
3. CCc1nc(NC2CCCCC2)c(C#N)c2c1COC(C)(C)C2  46.1%
4. CCCCOc1ccc(C(=O)NCC(=O)NCC(=O)OCC)cc1  40.7%
5. CCCCOC(=O)CSC1=C(C#N)C(c2ccc3c(c2)OCO3)CC(=O)N1 (stereo unspecified)  40.3%
6. COc1ccc2c(c1)C1(C)CC(C)(C)N2C(=O)N1c1ccccc1 (stereo unspecified)  38.5%
7. Cc1[nH]c2ccc(F)cc2c(=O)c1SC(F)(F)C(F)C(F)(F)F (stereo unspecified)  35.6%
8. CN1C(=O)c2c(sc3c2CCCC3)NC1c1ccccc1O (stereo unspecified)  27.8%
9. Cc1nn(CC(N)=O)c(=O)c2ccccc12  25.7%
10. O=c1c2sc3nc(N4CCOCC4)c4c(c3c2ncn1Cc1ccco1)CCCC4  22.7%
11. COc1cccc(-c2nc(NC(C)(C)C)c3ccccc3n2)c1O  20.9%
12. O=C(CSc1nc2ccccc2c(=O)n1CC1CCCCC1)N1CCOCC1  19.6%
13. OC1(C2(O)CC(c3ccccc3)ON2)CCCCC1 (stereo unspecified)  19.6%
14. CC(=O)Nn1cnc2c(c1=O)C1(CCCC1)Cc1ccccc1-2  16.8%
15. CCCSc1nnc2n(-c3ccccc3OC)c(=O)c3c4c(sc3n12)CCC4  15.6%
16. Nn1c(SCC(=O)Nc2ccc3c(c2)OCCO3)nnc1C(F)(F)F  14.6%
17. CC(=O)Oc1ccc(C(c2ccc(OC(C)=O)cc2)c2ccccn2)cc1  14.2%
18. CCOC(=O)CSc1nc(N2CCOCC2)c2c(c1C#N)CC(C)(C)N(C)C2  13.9%
19. CCN(CC)c1nc(-c2cccc(OC)c2O)nc2ccccc12  13.8%
20. Cc1nc(-c2coc3cc(OCC(=O)O)ccc3c2=O)cs1  13.4%
21. c1ccc(-c2nnc3n2N=C(c2ccc4c(c2)OCO4)CS3)nc1  13.4%
22. CCCCc1nc(NCC2CCCO2)c(C#N)c2c1COC(C)(C)C2 (stereo unspecified)  13.2%
23. COC(=O)CN(c1nc(C)cc(OC)n1)S(=O)(=O)c1ccccc1  12.9%
24. Cn1c2ccccc2c2nn(-c3ccccc3)c(=O)cc21  12.4%
25. O=C1CC(c2ccco2)CC(O)=C1C=NCCN1CCN(C2CC(=O)N(c3ccccc3)C2=O)CC1 (stereo unspecified)  11.7%
26. N#CCc1nc2c3c4c(sc3ncn2n1)CCCC4  9.82%
27. Cc1cc2ccccc2cc(C)c1=O  9.2%
28. COc1cccc(-c2nc(NCc3ccco3)c3ccccc3n2)c1O  9.14%
29. O=C(c1ccc(F)cc1)C1CCN(CCn2c(=O)[nH]c3ccccc3c2=O)CC1  8.97%
30. CCOC(=O)c1ccc(N=CC2=C(O)CC(c3ccco3)CC2=O)cc1 (stereo unspecified)  8.87%
31. COc1ccc(C(=O)Cn2c(N3CCCCC3)nc3c2c(=O)n(C)c(=O)n3C)cc1OC  8.72%
32. Cn1c(=O)cc(NCc2ccccc2)[nH]c1=O  8.28%
33. CCOC(=O)c1cnn2c1[nH]c(=O)c1ccccc12  7.89%
34. COc1ccc(/C(O)=C2\C(=O)C(=O)N(c3cc(C)on3)C2c2ccccc2OC)cc1C (stereo unspecified)  7.8%
35. COC(=O)CSC1=C(C#N)C(=O)NC2(CCCCC2)S1  7.6%
36. O=C(CC(c1ccc(F)cc1)c1ccco1)N1CCCC1 (stereo unspecified)  7.48%
37. Nc1nc(NC(=O)Cc2ccccc2)nn1-c1ccccc1  6.96%
38. Cc1ccc(-n2c(N)c(C(N)=O)sc2=S)cc1  6.9%
39. COC(=O)CNc1nc(-c2cccnc2)nc2ccccc12  6.85%
40. C=CCn1c(=S)[nH]c2ccccc2c1=O  6.62%
41. CC1(C)CC(=O)C2=C(C1)OC(N)=C(C#N)C2C1C=CCCC1 (stereo unspecified)  5.77%
42. N#Cc1nc(COc2ccccc2F)oc1NCCCn1ccnc1  5.01%
43. CC(COc1ccccc1)NC(C)C(O)c1ccc(O)cc1 (stereo unspecified)  4.38%
44. Cc1cc(OCC(=O)Nn2cnnc2)ccc1Br  4.24%
45. CC(NC(=O)c1ccc(=O)oc1)c1ccccc1 (stereo unspecified)  3.88%
46. O=S1(=O)C[C@@H](N2CCOCC2)[C@H](N2CCOCC2)C1  3.83%
47. CC(C(=O)N(C)C)N(C#N)c1nc(N(C)C)nc(N(C)C)n1 (stereo unspecified)  3.51%
48. COC(=O)c1ccc(C2/C(=C(\O)c3ccc4c(c3)OCCO4)C(=O)C(=O)N2CCCN(C)C)cc1 (stereo unspecified)  3.46%
49. N#Cc1c(N)n(CCOC(=O)c2cccc(Br)c2)c2nc3ccccc3nc12  3.2%
50. CCO/C(C)=N/n1c2nc3ccccc3nc2c2c(=O)n(CC(C)C)c(C)nc21  3.19%
51. O=C1OC(Nc2ccc(Br)cc2F)c2ccccc21 (stereo unspecified)  3.02%
52. CCOC(=O)CNC(=O)CNC(=O)c1ccc(OC)cc1  2.92%
53. CCOC(=O)C1/C(=N\O)CC(C)(O)C(C(=O)OCC)C1c1ccc(OC)c(OC)c1 (stereo unspecified)  2.33%
54. Cc1ccc2cc(CNC(C)C)c(=O)[nH]c2c1  2.25%
55. CC(=O)Nc1ccc(OC(=O)CC2SC(=O)NC2=O)cc1 (stereo unspecified)  1.99%
56. CCOC(=O)c1[nH]c2ccccc2c1N=CN(CC)CC  1.27%
57. COc1cccc(C2C(C(=O)c3cc4ccccc4o3)=C(O)C(=O)N2CCN(C)C)c1OC (stereo unspecified)  1.22%
58. COc1ccc(C(=O)Nc2nc(N)n(-c3ccccc3)n2)cc1OC  1.17%
59. O=C(Nc1ccccn1)NC(C(F)(F)F)C(F)(F)F  0.87%
60. O=C(NCCO)C1(c2ccccc2)CCCC1  0.3%
61. Cc1ccc(OCC(=O)N2CCC(N3CCCCCC3)CC2)cc1  0.02%
62. O=S1CCCSC1c1cccnc1 (stereo unspecified)  -0.58%
63. O=C(CCCN1C(=O)c2ccccc2C1=O)N1CCC(c2ccccc2)C1 (stereo unspecified)  -0.61%
64. Cc1cc(=O)oc2c(CN3CCC(C)CC3)c(O)c(Cl)cc12  -0.87%
65. CN(C)c1ccc(C=NCC2(O)CCOC(C)(C)C2)cc1 (stereo unspecified)  -1.1%
66. OCCNC1=NCCN1  -1.49%
67. O=C(O)c1cnn2c(C(F)(F)F)cc(-c3ccco3)nc12  -1.5%
68. Cn1c[n+](C)cc1/C=N/O  -3.08%
69. CCCC(C)n1[nH]c(=O)cc1N (stereo unspecified)  -3.66%
70. CC(C)Oc1ccc(Cc2c(O)nc(NCCCN(C)C)[nH]c2=O)cc1  -4.15%
71. CCN(CC)C(=O)COn1c(SCC(=O)N(CC)CC)nc2ccccc2c1=O  -4.27%
72. COc1ccc(C(CC(=O)N2CCOCC2)C(C)C)cc1 (stereo unspecified)  -4.83%
73. CCN(CC)CCN1C(=O)C(=O)/C(=C(/O)c2ccc(F)cc2)C1c1ccncc1 (stereo unspecified)  -7.83%
74. CCCC(=O)Nc1nn(CCC)c2nc3ccccc3cc12  -8.01%
75. Cc1noc(NS(=O)(=O)c2ccc(NC(=O)COc3ccccc3)cc2)c1C  -8.3%
76. COC(=O)c1ccc(CSc2ncnc3c2sc2nc(N4CCOCC4)c4c(c23)CCCC4)o1  -12.8%
77. Cc1ccc2cc(CNC(C)(C)C)c(=O)[nH]c2c1  -14.5%

For `CCN(CC)c1ccc(C2Nc3cccc4cccc(c34)N2)c(O)c1`, the growth inhibition was 77.5% (active).
In the case of `CC(COc1ccccc1)N(CCCl)Cc1ccccc1` (stereo unspecified), the growth inhibition is reported as 54.1% (active).
With `OCCN(CCO)c1ncnc2c1sc1nc(N3CCOCC3)c3c(c12)CCCC3` the growth inhibition was 58.3% (active).
In the case of `CC(NCCC(c1ccccc1)c1ccccc1)c1ccccc1` (stereo unspecified), the growth inhibition is reported as 90.6% (active).
With `CCCOC(=O)CSC1=C(C#N)C(c2ccc3c(c2)OCO3)CC(=O)N1` (stereo unspecified) the growth inhibition was 50.4% (active).
For `CCN(CC)C(=O)CSc1nc2ccccc2c(=O)n1CC1CCCCC1`, the growth inhibition was 59.2% (active).
With `O=c1c2ccccc2[nH]c(=S)n1CCN1CCC(=C(c2ccc(F)cc2)c2ccc(F)cc2)CC1` the growth inhibition was 69.1% (active).
With `CC[C@]1(O)CC2CN(CCc3c([nH]c4ccccc34)[C@@](C(=O)OC)(c3cc4c(cc3OC)N(C=O)[C@H]3[C@@](O)(C(=O)OC)[C@H](OC(C)=O)[C@]5(CC)C=CCN6CC[C@]43[C@@H]65)C2)C1` (stereo partly specified) the growth inhibition was 59.6% (active).
With `CC[C@]1(O)C[C@@H]2CN(CCc3c([nH]c4ccccc34)[C@@](C(=O)OC)(c3cc4c(cc3OC)N(C)[C@H]3[C@@](O)(C(=O)OC)[C@H](OC(C)=O)[C@]5(CC)C=CCN6CC[C@]43[C@@H]65)C2)C1` the growth inhibition was 71.8% (active).
For `CCC(=O)Oc1ccc(C(CC)C(CC)c2ccc(OC(=O)CC)cc2)cc1` (stereo unspecified), the growth inhibition was 62.3% (active).
For `CCC(=O)Oc1ccc(/C(CC)=C(\CC)c2ccc(OC(=O)CC)cc2)cc1`, the growth inhibition was 71.7% (active).
For `CCCc1nc(NC2CCCCC2)c(C#N)c2c1COC(C)(C)C2`, the growth inhibition was 51.4% (active).
For `O=C1CC(c2ccco2)CC(O)=C1C=Nc1cc(Cl)ccc1O` (stereo unspecified), the growth inhibition was 52.3% (active).
In the case of `Cc1ccc2nc(NCc3ccccc3)[nH]c2c1`, the growth inhibition is reported as 66.2% (active).
With `O=C(Nc1nc(NC(=O)c2ccco2)n(-c2ccccc2)n1)c1ccccc1` the growth inhibition was 82.7% (active).
With `CC(C)OC(=O)c1c2nc3ccccc3nc2n2c1[nH]c(=O)c1ccccc12` the growth inhibition was 60.3% (active).
In the case of `c1cc2c(cc1C1=Nn3c(nnc3C3CCCCC3)SC1)OCO2`, the growth inhibition is reported as 50.2% (active).
For `COc1cccc(-c2nc(NC(C)C)c3ccccc3n2)c1O`, the growth inhibition was 77.9% (active).
In the case of `CCC(C)Nc1nc(-c2cccc(OC)c2O)nc2ccccc12` (stereo unspecified), the growth inhibition is reported as 71.5% (active).
